# From PubChem BioAssay
# Compounds with a hit are over-represented: about 1.2% of the library has one in this group of screens.
# Phagocytosis inh = blocks phagocytosis by macrophages; J774A.1 macrophage IgG-bead phagocytosis, imaging; inhibition, % at 5 µM; 110,000 compounds, 0.07% hits; AID 1029;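 active = inhibition above the mean of the plate negative controls plus 5 SD, cut at about 13% in these data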;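 note: phagocytic index as fraction of beads internalized from green versus red external bead signal; plate controls were DMSO negative control for no effect and cytochalasin-D positive control for full effect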
# E-sel TNF inh = blocks E-selectin expression induced by TNF alpha. HUVEC TNFa-induced E-selectin immunofluorescence, high content. inhibition, % at 2 µM. 120,000 compounds, 0.71% hits. AID 1246;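 active = inhibition above the batch mean plus 3 SD, and confirmed as a hit on visual image review, cut at about 43% in these data; inconclusive = passes the inhibition cutoff but fails visual image review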;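 note: 0% = TNF-stimulated DMSO wells and 100% = unstimulated control wells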
# VCAM1 TNFa inh = reduces TNF alpha induced VCAM1 expression in HUVEC; HUVEC TNFa-induced VCAM-1 immunofluorescence, high-content imaging; inhibition, % at 2 µM; 95,000 compounds, 0.48% hits;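 active = inhibition above the batch mean plus 3 SD, with images confirmed as a hit by eye, cut at about 37% in these data; inconclusive = inhibition above that limit but hit not confirmed in images; inactive = inhibition not above that limit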;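 note: 0% = TNF-stimulated DMSO wells and 100% = unstimulated control wells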
# TNFa cytotox = HUVEC cytotoxicity counter-screen, TNF alpha stimulated. HUVEC TNFalpha-stimulated, Hoechst cell count, imaging. cell count reduction, % at 2 µM. 93,000 compounds, 0.17% hits;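 active = cell count reduction exceeding the screen mean by over 5 SD, scaled to untreated wells per plate, cut at about 78% in these data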;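 note: cells counted after 24 h of TNF alpha exposure following the 1 h pretreatment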
# SDO1 yeast rescue = restores growth of sdo1-depleted yeast. S. cerevisiae sdo1-depleted JHY4D growth rescue, OD600 30 h; stronger effect = higher value; pdr5 snq2 efflux-pump mutant strain. z-score at 10 µM. 140,000 compounds, 0.21% hits;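 active = z-score above 3 at both the 24 hr and the 30 hr optical density reads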;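 note: z-score against mean and SD of all compound wells on the same plate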
# cytoskel mod = modifiers of cytoskeleton assembly; AID 836; 91,000 compounds, 0.18% hits; HUVEC TNFa F-actin phalloidin imaging, high content; inhibition, % at 2 µM;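 active = inhibition above the batch mean plus 3 SD and confirmed as a hit by visual image inspection, cut at about 30% in these data, passing the limit was not always enough; inconclusive = above the inhibition threshold but rejected on visual inspection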
# An asterisk follows results filed as active; ? = inconclusive; / = no result shown; [ ] = dose if it differs, or a comment.
SMILES,Phagocytosis inh,E-sel TNF inh,VCAM1 TNFa inh,TNFa cytotox,SDO1 yeast rescue,cytoskel mod
Cc1noc(C)c1S(=O)(=O)N1CCCCC1,/,-2,1,-14,0.09,/
COc1cccc(N2CCN(c3ncnc4c3[nH]c3ccc(F)cc34)CC2C)c1 (centres undefined),/,97*,52*,26,-2.3,0
CN1/C(=C/C(=O)c2nc(S(C)(=O)=O)ncc2Cl)C(C)(C)c2ccccc21,5,90*,-9,17,-2.9,0
COc1cccc(-c2cc(C(=O)NCCN3CCOCC3)no2)c1,0,/,2,-8,-0.65,-12
COc1ccc(C(=O)C(CN2CCOCC2)c2ccccc2)cc1F (centres undefined),5,62*,/,/,-1,16
CSc1nnc2n(C3CCCCC3)c(=O)c3c4c(sc3n12)CCCC4,-3,/,/,/,/,/
COCCN1C(=O)N(c2cccc(C)c2)C(=O)C1CC(=O)Nc1ccc(F)cc1 (centres undefined),0,80*,8,-7,0.77,-12
COc1cc(CNCc2ccco2)ccc1OCc1ccccc1,-3,57*,-5,-6,0.7,46*
COCCN(C)C(=O)CC1C(=O)NCCN1CC(c1ccccc1)c1ccccc1 (centres undefined),/,3,/,/,/,/
Cc1noc(C)c1S(=O)(=O)N1CCC(C(=O)N2CCN(Cc3ccc4c(c3)OCO4)CC2)CC1,11,73*,/,/,0.68,/
CCOC(=O)c1ccc(NC(=O)COC(=O)c2cccc(Oc3ccccc3)c2)cc1,-3,0,/,/,0.15,/
COc1ccc(CC(=O)Nc2cccc(SC)c2)cc1OC,/,9,/,/,/,/
COC(=O)c1cc2sc(Cl)cc2n1CC(=O)Nc1cccc(SC)c1,-2,65*,-6,12,-2.6,34
CSc1cccc(NC(=O)C2CCCN(S(=O)(=O)c3ccc(F)cc3)C2)c1 (centres undefined),-1,59*,13,12,-1.2,4
COc1ccc(NC(=O)CC23CC4CC(CC(C4)C2)C3)cn1,/,24,/,/,/,/
COc1ccc(OC)c(NC(=O)Cc2nn(C)c(=O)c3ccccc23)c1,/,-6,-12,11,-0.91,-30
COC(=O)c1cc(S(=O)(=O)N2CCOCC2)c(N2CCOCC2)cc1N1CCOCC1,2,56*,/,/,1.1,/
COc1ccc(CNC(=O)c2ccc(NC(=O)CC3SC(N4CCCC4)=NC3=O)cc2)cc1 (centres undefined),/,-30,-1,-32,1.1,14
CN1CCCN(S(=O)(=O)c2cccc(Cl)c2Cl)CC1,/,94*,/,/,/,/
O=c1c2cc3c(=O)n(-c4ccccc4O)c(=O)c3cc2c(=O)n1-c1ccccc1O,/,-12,/,/,/,/
CCc1ccc2oc(-c3cc(N)ccc3Cl)nc2c1,0,-34,/,/,-2.2,/
Cc1ccc(N2CC(C(=O)Nc3ccc4c(c3)OCO4)CC2=O)cc1 (centres undefined),3,17,8,89*,0.77,23
COc1cc(NC(=O)Cc2nn(C)c(=O)c3ccccc23)cc(OC)c1OC,/,50*,5,-8,-0.2,11
O=S(=O)(c1cccc(Cl)c1Cl)N1CCCCC1,0,19,8,9,-0.24,-7
Nc1ccc2c(c1)N1CCN=C1S2,0,73*,11,-19,0.34,0
SMILES,Phagocytosis inh,E-sel TNF inh,VCAM1 TNFa inh,TNFa cytotox,SDO1 yeast rescue,cytoskel mod
O=C(NC(=S)Nc1cccc(NC(=O)c2ccc(Cl)cc2Cl)c1)c1cccs1,-5,11,/,/,-1.2,/
Cc1ccc(CCNC(=O)C2CCCN(S(=O)(=O)c3c(C)noc3/C=C/N(C)C)C2)cc1 (centres undefined),/,55*,0,-20,1.6,4
CCc1ccc2c(Cl)c(C(=O)N/N=C/c3c[nH]c4ccccc34)sc2c1,-1,-42,3,4,-2,-5
CCOc1ccc(C(=O)N(CN2CCCC2=O)c2ccc(C)cc2)cc1,/,-20,24,-10,0.83,0
Nc1ccc(C(=O)OCC(=O)NC2CC2)cc1[N+](=O)[O-],/,-17,/,/,/,/
O=C(O)C1C2C=CC(O2)C1C(=O)Nc1ccc(S(=O)(=O)Nc2ccccc2)cc1 (centres undefined),-1,21,14,-16,-0.7,38*
N#Cc1c(NCc2ccccc2)ccnc1NCc1cccnc1,0,-18,93*,/,0.07,38
COc1cc(NC(=O)CN2CCN(c3ccccc3O)CC2)c(C)cc1[N+](=O)[O-],/,/,/,/,-0.32,/
CCN(CC)c1ccc2cc(-c3nc4ccccc4[nH]3)c(=O)oc2c1,0,5,13,-21,-1,48*
CCOC(=O)C1CCN(Cc2ccccc2C)CC1,1,8,-11,-40,0.77,30*
COC(=O)c1ccc(NC(C)=O)cc1O,/,-18,/,/,/,/
O=C(CSc1ncccn1)NCc1ccccc1Cl,0,60*,13,-31,-0.21,13
COc1ccc(CCCC(=O)NCc2ccccc2)cc1C,0,/,/,/,0.63,/
CC(=O)Oc1ccc2c(=O)c(Oc3ccccc3)coc2c1OC(C)=O,0,/,/,/,-0.29,/
O=c1c(N=Nc2ccc(O)cc2)c(-c2ccccc2)[nH]n1-c1ccc([N+](=O)[O-])cc1,/,-29,/,/,/,/
Cn1nc(C(F)(F)F)c(C(=O)Nc2ccc(F)cc2F)c1Sc1ccc(Cl)cc1,/,/,/,/,-1.1,/
COc1ccc(NC(C)=O)cc1NC(=O)c1ccc(C#N)cc1,/,-6,/,/,/,/
CCOC(=O)NC(NC(=S)Nc1ccc(OCC)cc1)C(Cl)(Cl)Cl (centres undefined),29*[artifact],/,/,/,-0.1,/
COc1ccc(-n2nc3c(c2NC(=O)c2ccc(Br)cc2)CS(=O)C3)cc1 (centres undefined),0,/,-3,13,1.5,-14
O=c1c(-c2ccc(Br)cc2)coc2c(CN3CCOCC3)c(O)ccc12,-1,-9,62*,32,-0.83,5
CCOc1ccc(C2OC34CCCCC3C(C#N)(C#N)C2(C#N)C(=N)O4)cc1OC (centres undefined),2,-12,18,-14,5.7*,6
CN(CCC#N)C(=O)COC(=O)c1ccccc1C(=O)c1ccc(Cl)c([N+](=O)[O-])c1,/,100*,/,/,/,/
CCOc1ccccc1C(=O)Nc1ccc(-c2nnc(-c3ccc(C)cc3)o2)cc1,/,72*,-15,6,/,2
CC(C)(C)NC(=O)C1Cc2ccccc2CN1 (centres undefined),/,-1,/,/,/,/
COc1ccc(CNC(=O)c2ccc(CNc3c(NC4CCCCC4)c(=O)c3=O)cc2)cc1,/,-22,/,/,0.8,/
CCSc1nnc(NC(=O)CSc2nnc(CNC(=O)c3ccc(OC)c(OC)c3)o2)s1,-12,/,/,/,-0.36,/
COc1ccc(/C=C2/C(=O)OCc3cc(OC)c(OC)cc32)cc1,-3,9,/,/,-1.1,/
CCC(=O)NC(=S)NNC(=O)c1ccc(O)cc1,/,-19,/,/,/,/
